We go through 40 compounds from PubChem BioAssay (Tox21).

Records with an inconclusive call do not appear. A number with no mark means an inactive call. Active and inactive are the calls of the source. The call rests on the fitted dose curve.
On the % scale 0 is the no-effect control and ±100 the full control effect; potency means the concentration at half of the fitted maximal effect.

Chain of Thyrotropin receptor (Homo sapiens) (P16473 whole entry, looked up): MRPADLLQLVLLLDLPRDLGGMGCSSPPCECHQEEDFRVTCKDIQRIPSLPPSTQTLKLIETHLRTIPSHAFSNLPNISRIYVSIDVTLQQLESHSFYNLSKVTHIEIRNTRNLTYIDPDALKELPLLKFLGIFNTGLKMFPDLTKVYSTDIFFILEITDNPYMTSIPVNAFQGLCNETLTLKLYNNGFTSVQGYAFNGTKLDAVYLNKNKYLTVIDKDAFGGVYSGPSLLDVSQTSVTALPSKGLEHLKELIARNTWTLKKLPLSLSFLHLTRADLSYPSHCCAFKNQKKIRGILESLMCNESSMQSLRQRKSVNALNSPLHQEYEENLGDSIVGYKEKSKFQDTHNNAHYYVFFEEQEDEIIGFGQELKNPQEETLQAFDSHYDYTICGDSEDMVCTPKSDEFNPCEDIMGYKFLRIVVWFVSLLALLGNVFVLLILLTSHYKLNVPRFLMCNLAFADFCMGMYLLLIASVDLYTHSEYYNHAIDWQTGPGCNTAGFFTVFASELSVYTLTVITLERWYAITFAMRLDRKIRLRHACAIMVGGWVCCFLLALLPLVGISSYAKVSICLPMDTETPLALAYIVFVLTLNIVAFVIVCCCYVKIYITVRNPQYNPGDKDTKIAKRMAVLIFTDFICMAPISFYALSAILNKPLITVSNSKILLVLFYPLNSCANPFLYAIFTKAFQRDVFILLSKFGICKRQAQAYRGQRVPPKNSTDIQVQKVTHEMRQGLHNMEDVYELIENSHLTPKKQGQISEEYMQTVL

The target of the experiment is Thyrotropin receptor (Homo sapiens) (UniProt P16473). Kind of experiment: qHTS assay to identify small molecule antagonists of the thyroid stimulating hormone receptor (TSHR) signaling pathway (AID 1259385). Further: nearly all actives have a fitted effect of over 20% in size. The following applies: TSHR-HEK293 cAMP HTRF, TSH-stimulated antagonist mode; series mostly up to 92.4 µM; activity change, negative = inhibition: at the top concentration. An excerpt:
U.S. Tox21 Program National Center for Advancing Translational Sciences [NCATS] NIH Chemical Genomics Center [NCGC] U.S. Environmental Protection Agency [EPA] National Institutes of Environmental Health Sciences [NIEHS] National Toxicology Program [NTP] U.S. Food and Drug Administration [FDA] Tox21 Assay Overview: TSHR is the receptor for thyrotropin (thyroid stimulating hormone or TSH), a member of the glycoprotein hormone family. TSH is released by the anterior pituitary gland and is the main regulator of thyroid gland growth and development. Upon binding circulating thyrotropin, a G-protein signal cascade activates adenylyl cyclase and […] cAMP concentration is increased. cAMP is a key second messenger involved extensively in cellular signal transduction pathways associated with the majority of G-protein coupled receptors (GPCRs). The activation of these GPCRs by neurotransmitters, lipids, nucleotides, peptides and hormones results in the activation or the inhibition of plasma membrane-bound adenylate cyclase through heterotrimeric G-proteins. A cell-based TSHR assay can be used to screen chemical compounds that modulate TSHR either in agonist or antagonist mode.
Tox21 Assay Protocol Summary: TSHR-Hek293 cells were dispensed at 800 cells/4uL/well in 1536-well white plates using a Multidrop dispenser. After the assay plates were incubated at a 37C/5% CO2 incubator for 18 hrs, 23 nL of compounds dissolved in DMSO, positive controls or DMSO only was transferred to the assay plate by a pin tool, followed by 1 ul medium containing Ro20-1724. For the antagonist mode screening, 1 uL of TSH was added on the top of the cell/compound mixtures to achieve a final agonist concentration of 1.5 ng/mL. After 30 min of incubation at room temperature, 2.5 ul/well of cAMP-d2 and 2.5 ul/well of anti-cAMP-cryptate were added respectively into the assay plates using a Flying Reagent Dispenser. The plates were incubated at room temperature for 1 hr. The fluorescence intensity in the plates was measured using an Envision plate reader. Each test compound was measured at 15 concentrations and in triplicates.
For orientation: Quantitative high-throughput screening tests each substance at several concentrations.
For `CC(=O)Oc1ccc(C(=C2CCCCC2)c2ccc(OC(C)=O)cc2)cc1`, the “activity change, negative = inhibition” value was -3.61% [at 42.5 µM].

Turning to `COCC(O)CO` (stereo not given), the “activity change, negative = inhibition” value was -0.204%.

As for `O=S1OCCO1`, the “activity change, negative = inhibition” value is -0.213%.

In the case of `O=C(/C=C/c1ccccc1)OCCCc1ccccc1`, the “activity change, negative = inhibition” value was -5.3%.

As for `CCOC(=O)c1ccccc1OC`, the “activity change, negative = inhibition” value was 1.72%.

Consider `O=C1NCCN1`, for which the “activity change, negative = inhibition” value is -4.66%.

Take `COCc1c(C(C)C)nc(C(C)C)c(/C=C/[C@@H](O)C[C@@H](O)CC(=O)O)c1-c1ccc(F)cc1`: the Potency result was “inactive”.

For the compound `NC(=O)N(O)[C@@H]1C=C[C@H](Oc2cccc(Oc3ccc(F)cc3)c2)C1`, the “activity change, negative = inhibition” value is -0.0825%.

Take `CC(C)(C)C(=O)C(Oc1ccc(Cl)cc1)n1ccnc1` (stereo not given): the “activity change, negative = inhibition” value was 4.47% [at 42.5 µM].

`C[C@@H]1C[C@H]2[C@@H]3CCC4=CC(=O)C=C[C@]4(C)[C@@]3(F)[C@@H](O)C[C@]2(C)[C@H]1C(=O)CO`: the “activity change, negative = inhibition” value is -7.35% [at 42.5 µM].

`COc1ccc([C@@H]2Sc3ccccc3NC(=O)[C@@H]2O)cc1`: the “activity change, negative = inhibition” value is 2.27% [at 42.5 µM].

For `CN(C(=O)C(Cl)Cl)c1ccc(OC(=O)c2ccco2)cc1`, the “activity change, negative = inhibition” value was -0.106% [at 42.5 µM].

As for `CO[C@H]1O[C@H](CO)[C@@H](O)[C@H](O)[C@H]1O`, the “activity change, negative = inhibition” value was 2.87%.

In the case of `CCCc1c(OCCCOc2ccc(OCC(=O)O)cc2)ccc(C(C)=O)c1O`, the “activity change, negative = inhibition” value was 0.219%.

`CC(COc1ccc(C(C)(C)C)cc1)OS(=O)OCCCl` (stereo not given): the “activity change, negative = inhibition” value was 1.86%.

`CCCCCCOC(=O)C(C)C`: the “activity change, negative = inhibition” value is 1.54%.

As for `CCCCCCCCCCCC[N+](C)(C)CCCS(=O)(=O)[O-]`, the “activity change, negative = inhibition” value is -7.12%.

Consider `CN1CCCN=C1/C=C/c1cccs1`, for which the “activity change, negative = inhibition” value is -2.32% [at 42.5 µM].

Turning to `CCC(C)(O)CCC=C(C)C` (stereo not given), the “activity change, negative = inhibition” value was -0.559%.

In the case of `O=C(O)c1cccc(O)c1`, the “activity change, negative = inhibition” value was -0.0273%.

Regarding `COC(=O)c1cc(S(N)(=O)=O)ccc1OC`, the “activity change, negative = inhibition” value was -0.875% [at 42.5 µM].

For the compound `Cc1cc(OI)c(C(C)C)cc1-c1cc(C(C)C)c(OI)cc1C`, the “activity change, negative = inhibition” value was 4.73% [at 42.5 µM].

For the compound `C=CC(=O)NCOCC(C)C`, the “activity change, negative = inhibition” value was -0.778%.

`Cc1ccc(S(=O)(=O)NC2CCCCC2)cc1`: the “activity change, negative = inhibition” value was 1.03%.

Regarding `COc1cc2c(N3CCN(C(=O)Nc4ccc(OC(C)C)cc4)CC3)ncnc2cc1OCCCN1CCCCC1`, the “activity change, negative = inhibition” value was -7.24% [at 42.5 µM].

As to `C=C(C)C(=O)OCCOC(=O)CC(C)=O`, the “activity change, negative = inhibition” value was 2.11%.

Turning to `CC[C@@H]([C@H](C)O)n1ncn(-c2ccc(N3CCN(c4ccc(OC[C@@H]5CO[C@@](Cn6cncn6)(c6ccc(F)cc6F)C5)cc4)CC3)cc2)c1=O`, the Potency was 29.8 µM (active).

For `O=C(O)c1snc(Cl)c1Cl`, the “activity change, negative = inhibition” value was 4.06%.

For `CCCCOC(=O)CCS`, the “activity change, negative = inhibition” value was 2.02%.

Regarding `COc1cc2ncnc(Nc3ccc(F)c(Cl)c3)c2cc1OCCCN1CCOCC1`, the “activity change, negative = inhibition” value was -14.1% [at 42.5 µM].

`O=C(CS)OCCOC(=O)CS`: the “activity change, negative = inhibition” value is -1.3%.

In the case of `CC(C)CCCCCOC(=O)CCCCC(=O)OCCCCCC(C)C`, the “activity change, negative = inhibition” value is -2.9%.

`Cc1cc(O)c(C(C)C)cc1Cl`: the “activity change, negative = inhibition” value is -7.6% [at 42.5 µM].

Take `CC1CN(c2cc3c(cc2F)c(=O)c(C(=O)O)cn3-c2ccc(F)cc2F)CCN1` (stereo not given): the activity change, negative = inhibition was -6.71% [at 8.39 µM].

For `COc1cc2c(cc1OC)-c1cc(=Nc3c(C)cc(C)cc3C)n(C)c(=O)n1CC2`, the “activity change, negative = inhibition” value was 0.734% [at 42.5 µM].

Regarding `CCCCCCOC(=O)CCCCCCCC(=O)OCCCCCC`, the “activity change, negative = inhibition” value was -5.04%.

As to `C=CC(C)(C)CC(=O)OC`, the “activity change, negative = inhibition” value was -1.24%.

Turning to `O=C1OCCN1/N=C/c1ccc([N+](=O)[O-])o1`, the “activity change, negative = inhibition” value is 9.42% [at 42.5 µM].

As for `CC(C)(CCl)c1ccccc1`, the “activity change, negative = inhibition” value was -0.84%.

With `C/C=C/C=C/CCCCCCCO`, the “activity change, negative = inhibition” value was 1.12%.
